# Test results as given in PubChem BioAssay (NCI).
# Compounds without any hit were thinned out: in the full panel of roughly 83,000, 20% have a hit.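 Results are percent growth after 48 hours of single-concentration exposure. 100 means growth as in untreated cells, lower positive values show inhibition; negative values down to -100 show cell death.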 The source made the active and inactive calls. Rule for the calls: active = growth percent below 10; inactive = the rest.
# System: CCRF-CEM leukemia
# Experiment: NCI-60 one-dose screen, 48 h (100 = growth as untreated, 0 = no growth, -100 = all killed)
# Details: 10 µM unless noted
row,Structure (SMILES),growth
1,NC(=O)c1c(NC(=O)c2ccc(Cl)cc2)sc2c1CCC(=O)C2,7.15% (active)
2,Nc1c(C(=O)Nc2cccc3ncccc23)sc2nc3c(cc12)C(=O)CCC3,30.5% (inactive)
3,CCOC(=O)c1cn2ncnc(Oc3ccc(NC(=O)NC4CC4)c(F)c3)c2c1C,90.9% (inactive)
4,CCOC(=O)c1c2c(n3c1NCC3)-c1ccccc1C2=O,85% (inactive)
5,CCCC(O)Cn1ncc(C(=O)OCC)c1NC(=O)NCc1cccc(F)c1 (stereo not given),90.1% (inactive)
6,O=C(CCC(=O)c1nc2ncccc2[nH]1)NN1C(=O)CSC1c1ccc(Cl)cc1 (stereo not given),83.8% (inactive)
7,COc1ccc2nc(Cl)c(/C=C/C(=O)c3ccc(NC(=O)CSc4nnc(-c5ccc(Cl)c(Cl)c5)n4-c4ccccc4)cc3)cc2c1,90.8% (inactive)
8,CS(=O)(=O)Nc1cncc(-c2ccc3ncnc(Nc4ccc(F)c(Cl)c4)c3c2)c1,11.8% (inactive)
9,Cc1ccc(-c2nc(C#N)c(S(=O)(=O)NCCO)o2)cc1,-17.5% (active)
10,O=C1OCC2=C1C(c1cccc(C(F)(F)F)c1)c1cc3c(cc1N2CCO)OCO3 (stereo not given),7.82% (active)
11,Cc1[nH]c(C(=O)Nc2cccc(OC3CCNCC3)c2)c(Cl)c1Cl,55.3% (inactive)
12,O=C1/C(=C/c2ccc(Br)cc2)COc2ccc(O)c(O)c21,-6.17% (active)
13,CCN1C(=S)N(CC)C2C1NC(=S)N2/N=C/C=C/c1ccccc1OC (stereo not given),12.2% (inactive)
14,COc1cc(-c2nc3occn3c2-c2ccnc(NCCCNS(=O)(=O)c3ccccc3)n2)ccc1F,17.3% (inactive)
15,O=C(O)c1cccc(N/C=C/C(=O)c2cc3cc(Br)ccc3oc2=O)c1,101% (inactive)
16,N#Cc1c(Nc2ccc(F)cc2)n[nH]c1-c1cccs1,100% (inactive)
17,COc1ccc(C2C(C#N)=C(N)Oc3c2sc2c(Br)cccc32)cc1 (stereo not given),12.5% (inactive)
18,CCNc1nc(-c2ccc(F)cc2)c(C#N)c(=O)n1C,85.9% (inactive)
19,CC12CCC(/C(=C/NNc3ccc([N+](=O)[O-])cc3[N+](=O)[O-])C1=O)C2(C)C (stereo not given),47.4% (inactive)
20,S=c1[nH]c2cc(Cl)ccc2o1,-43.2% (active)

row,Structure (SMILES),growth
1,COc1cc2c3c(c1O)-c1ccccc1[C@@H]1OC(=O)N(CC2)[C@H]31,74.1% (inactive)
2,CC(C)CSc1oc(-c2ccccc2)nc1S(=O)(=O)c1ccccc1,86.9% (inactive)
3,C#CCOc1cccc(-c2ncc3cc(NC(=O)CCl)ccc3n2)c1,-16.8% (active)
4,Cn1c(=O)c2c(nc(NC3=NS(=O)(=O)c4ccccc43)n2Cc2ccccc2)n(C)c1=O,104% (inactive)
5,COc1cc2c(c(OC)c1OC)C(=O)CC(c1cccc(NC(=O)c3ccccc3Br)c1)O2 (stereo not given),73.1% (inactive)
6,CC(C)(CO)N(CCO)CCO,92.8% (inactive)
7,CC(=O)c1c(Nc2ccc(F)c(F)c2F)[nH]c2c(F)cc(F)cc2c1=O,6.3% (active)
8,C#CCOc1ccc2ncnc(Nc3cccc(NC(=O)CCl)c3)c2c1,16.1% (inactive)
9,COc1ccc(/C=C/C(=O)c2ccc(NC(=O)CSc3nnc(-c4cc(-c5ccccc5)nc5ccccc45)n3-c3ccccc3)cc2)cc1,88.3% (inactive)
10,CCn1cc(C2=C(c3cn(C)c4ncccc34)C(=O)NC2=O)c2cccnc21,65.8% (inactive)
11,NNC(=S)N/N=C/c1ccccn1,12% (inactive)
12,Cc1ccc2nc(Cl)c(Cn3nnnc3SCc3ccccc3)cc2c1,93.9% (inactive)
13,Clc1nn2c(Cn3cnc4c(NCc5ccccc5)ncnc43)nnc2c2ccccc12,39% (inactive)
14,CN(C)c1ccc(/C=C2/C=C(c3ccccc3)OC2=O)cc1,52.7% (inactive)
15,O=C(CN1C(=O)NC2NC(=O)NC21)N/N=C/c1ccc(Cl)cc1Cl (stereo not given),107% (inactive)
16,COc1cccc(Nc2ccnc3[nH]c4ccc([N+](=O)[O-])cc4c23)c1,42% (inactive)
17,COc1ccc(C/C(C)=C(/c2ccc(OCCN3CCCCCC3)cc2)c2ccc(OC(=O)NCc3ccccc3)cc2)cc1,58% (inactive)
18,O=C(O)C1CN(c2cccc(Cl)c2)N(c2cccc(Cl)c2)C1=O (stereo not given),107% (inactive)
19,CN(C)c1ccc(/C=C/C(=O)c2ccc(Nc3nc(Nc4ccc(F)cc4)nc(Nc4ccc(Cl)cc4)n3)cc2)cc1,4.13% (active)
20,COC(=O)c1nc(-c2ccccc2)oc1S(=O)(=O)N1CCC(C(N)=O)CC1,-3.72% (active)
